# PubChem BioAssay (NCATS)
# Records with an inconclusive call do not appear. A call without a number means that no potency is given here. Calls of active or inactive are those of the source. Calls follow the shape of the dose curve; as a rule, active = well fitted curve in the direction sought with a large enough effect; inconclusive = small, poorly fitted or top-dose-only effect, or another doubt; inactive = no such curve, though single readings can be large; an effect the other way counts as inactive or inconclusive.
# Experiments:
# [1] = system: Zika virus NS2B-NS3 protease; assay: Primary screen GU AMC qHTS for Zika virus inhibitors (AID 1347154); also: nearly all actives have a fitted effect of over 70% in size
# Procedure, shortened: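 Unlinked Zika NS2B hydrophilic domain–NS3 protease complex at 25 nM in 10 mM Tris-HCl pH 8.0, 0.01% Tween 20, with an AMC peptide substrate. Fluorescence change (340/450 nm) over 15 min at room temperature, normalized to controls, fitted to 4-parameter Hill.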
# [2] = system: Zika virus NS2B-NS3 protease (unlinked complex); assay: Primary screen GU Rhodamine qHTS for Zika virus inhibitors: Unlinked NS2B-NS3 protease assay (AID 1347159); also: nearly all actives have a fitted effect of over 60% in size; also: potency is read from the fitted curve at half-maximal effect
# Procedure, shortened: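 Enzyme 25 nM in Tris-HCl pH 8.0 + 0.01% Tween 20; compounds up to 114 microM, 15 min RT dark; + Rhod110 substrate 1.5 microM; read t0 and 15 min; delta fluorescence → % inhibition → 4-parameter Hill fit.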
# [3] = system: Zika virus NS2B-NS3 protease (linked construct); assay: Primary screen NINDS Rhodamine qHTS for Zika virus inhibitors (AID 1347160); also: nearly all actives have a fitted effect of over 55% in size; also: potency is read from the fitted curve at half-maximal effect
# Procedure, shortened: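 Enzyme (25 nM, linked NS2B-NS3) was preincubated 15 min with compound in 10 mM Tris-HCl pH 8.0, 0.01% Tween 20. Rhodamine110 substrate (1.5 microM) was then added and fluorescence read at start and after 15 min.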
# [4] = OV-KATE Cancer Cell Toxicity qHTS against the NCATS CANVASS Library (AID 1347345)
# Procedure, shortened: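 Quantitative HTS format: an 11-concentration series was applied to 1000 cells/well following a 4-hour attachment. Cultures ran 72 hours before ATP luminescence detection by CellTiter-Glo.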
# [5] = HPAF-II Cancer Cell Toxicity qHTS against the NCATS CANVASS Library (AID 1347346); also: series mostly up to about 38 µM; nearly all actives have a fitted effect of over 55% in size
# Procedure, shortened: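 1000 HPAF-II cells/well; 4 h pre-incubation; 11-pnt compound titration; 72 h, 37 degrees C/5% CO2; CellTiter-Glo, 15 min RT; luminescence read.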
# [6] = Confirmatory screen NINDS Rhodamine qHTS for Zika virus inhibitors (AID 1347161); also: nearly all actives have a fitted effect of over 60% in size; also: potency is read from the fitted curve at half-maximal effect
# Procedure, shortened: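 Kinetic fluorescence (Ex 480 nm, Em 540 nm) over 15 min with 1.5 microM Rhodamine110 peptide and 25 nM linked protease.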
# [7] = system: Zika virus NS2B-NS3 protease (linked construct); assay: 384 well plate NINDS Rhodamine confirmatory qHTS for Zika virus inhibitors (AID 1347164);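 also: fluorescence from protease cleavage of Ac-LKRR-rhodamine 110 substrate; top concentration of the series differs between compounds; nearly all actives have a fitted effect of over 65% in size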
# Procedure, shortened: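 Fluorescence read at ex 485 nm/em 538 nm, 25 min after adding 10 microM Ac-LKRR-Rd substrate at room temperature in the dark; signal normalized to no-enzyme and no-inhibitor controls. Enzyme final 5, 30 or 60 nM; compounds, ~15 min preincubation.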
# [8] = HepG2 cells viability qHTS for Zika virus inhibitors (AID 1347168)
# Procedure, shortened: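 qHTS titration; 24-48 h compound exposure, 37 degrees C/5% CO2; DMEM, 4% FBS; CellTiter Glo ATP luminescence.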
# [9] = Tertiary RLuc qRT-PCR qHTS assay for Zika virus inhibitors (AID 1347169); also: top concentration of the series differs between compounds; nearly all actives have a fitted effect of over 55% in size
# Procedure, shortened: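 Luminescence read-out: live-cell Renilla luciferase substrate applied to infected Vero cells, signal measured after 1-1.5 hrs. Cells had received compound before ZIKV-RLuc (Cambodian strain, MOI 1-2) infection and were incubated 48-72 hrs at 37 degrees C.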
# [10] = Confirmatory screen GU Rhodamine qHTS for Zika virus inhibitors qHTS (AID 1347157); also: nearly all actives have a fitted effect of over 70% in size
# Procedure, shortened: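 Compounds, tested up to 114 microM, were incubated for 15 minutes with 25 nM unlinked NS2B-NS3 protease at pH 8.0. Cleavage of 1.5 microM Rhodamine110 substrate was then followed by fluorescence for 15 minutes.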
# [11] = biological target: Lysine-specific demethylase 5B (Homo sapiens) (UniProt Q9UGL1); assay: Optimization screen for KDM5B Histone Demethylases FDH coupled qHTS against the LOPAC library (AID 1347166)
# Chain of Lysine-specific demethylase 5B (Homo sapiens) (Q9UGL1 whole entry, looked up): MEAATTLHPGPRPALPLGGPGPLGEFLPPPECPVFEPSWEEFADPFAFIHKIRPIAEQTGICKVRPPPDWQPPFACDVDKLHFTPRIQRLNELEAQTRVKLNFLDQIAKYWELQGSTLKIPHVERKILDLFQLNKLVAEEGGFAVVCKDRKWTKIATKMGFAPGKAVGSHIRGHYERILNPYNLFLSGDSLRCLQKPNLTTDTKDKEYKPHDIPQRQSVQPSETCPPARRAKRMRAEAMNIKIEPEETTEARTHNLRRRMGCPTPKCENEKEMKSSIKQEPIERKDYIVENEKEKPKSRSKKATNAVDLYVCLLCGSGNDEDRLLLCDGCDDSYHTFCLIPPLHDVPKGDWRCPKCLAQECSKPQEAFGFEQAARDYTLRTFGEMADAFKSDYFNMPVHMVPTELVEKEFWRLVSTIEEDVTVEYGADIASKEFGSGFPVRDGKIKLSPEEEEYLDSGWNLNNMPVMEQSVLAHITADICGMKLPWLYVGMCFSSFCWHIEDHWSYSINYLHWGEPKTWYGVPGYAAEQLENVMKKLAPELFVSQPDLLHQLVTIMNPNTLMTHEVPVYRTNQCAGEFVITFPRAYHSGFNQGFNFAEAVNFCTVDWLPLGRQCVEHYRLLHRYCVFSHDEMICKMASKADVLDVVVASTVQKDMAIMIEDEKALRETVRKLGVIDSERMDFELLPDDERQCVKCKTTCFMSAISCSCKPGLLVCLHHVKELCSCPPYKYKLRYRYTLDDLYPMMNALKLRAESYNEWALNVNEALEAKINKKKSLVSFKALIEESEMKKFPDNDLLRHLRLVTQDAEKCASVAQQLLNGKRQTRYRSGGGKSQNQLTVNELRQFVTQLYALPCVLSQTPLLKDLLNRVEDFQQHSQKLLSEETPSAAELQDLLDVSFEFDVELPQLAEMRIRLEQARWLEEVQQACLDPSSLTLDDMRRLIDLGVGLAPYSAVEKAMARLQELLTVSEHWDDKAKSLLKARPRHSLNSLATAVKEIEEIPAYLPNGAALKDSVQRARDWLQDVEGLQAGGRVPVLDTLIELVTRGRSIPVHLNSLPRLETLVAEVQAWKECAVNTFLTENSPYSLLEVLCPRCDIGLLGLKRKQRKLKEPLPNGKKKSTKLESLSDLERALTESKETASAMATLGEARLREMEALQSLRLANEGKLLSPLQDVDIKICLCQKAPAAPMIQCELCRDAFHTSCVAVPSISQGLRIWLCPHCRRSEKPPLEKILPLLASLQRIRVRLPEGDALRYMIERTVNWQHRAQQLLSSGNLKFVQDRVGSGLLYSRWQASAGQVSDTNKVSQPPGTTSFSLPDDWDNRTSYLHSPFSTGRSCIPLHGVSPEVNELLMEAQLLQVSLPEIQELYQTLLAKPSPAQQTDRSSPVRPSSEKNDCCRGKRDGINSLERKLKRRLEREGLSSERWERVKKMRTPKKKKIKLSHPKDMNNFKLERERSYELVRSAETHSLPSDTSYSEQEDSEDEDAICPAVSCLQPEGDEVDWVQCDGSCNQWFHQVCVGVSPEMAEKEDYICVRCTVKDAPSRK
# Procedure, shortened: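 KDM5BDeltaAP (200nM final) in 50mM HEPES pH 7.5, 0.01% Tween-20 was preincubated with compound for 10 min at room temperature. A substrate mix of 12.5uM H3K4Me3, 25uM a-ketoglutarate, ascorbate, Fe2+, NAD+ and formaldehyde dehydrogenase was then added. NADH fluorescence (340/450 nm) was read initially and after 30 min.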
structure (smiles),measurement,setting,value
CC(C)(C)c1cc(C(=O)O)c(NC(=O)Nc2ccc3[nH]ncc3c2)s1,Potency,[1],inactive
same,Potency,[2],17.8 µM (active)
O=C(O)c1cc(-c2ccccc2)nc2ccccc12,Potency,[1],inactive
same,Potency,[2],inactive
NS(=O)(=O)c1ccc(NC2=CC(=O)c3ccccc3C2=O)cc1,Potency,[1],inactive
CCC(=O)NC[C@H](Cc1ccc(OCCc2nc(-c3ccccc3)oc2C)cc1)NC(C)=CC(=O)c1ccc(C(F)(F)F)cc1,Potency,[1],inactive
CCNc1cc(NC2CCC(O)CC2)nc(Nc2ccc3c(ccn3Cc3ccccc3)c2)n1 (stereo not drawn),Potency,[1],inactive
CO[C@H]1C=CO[C@@]2(C)Oc3c(C)c(O)c4c(O)c(c5c(c4c3C2=O)NC2(CCN(CC(C)C)CC2)N=5)=NC(=O)C(C)=CC=C[C@H](C)[C@H](O)[C@@H](C)[C@@H](O)[C@@H](C)[C@H](OC(C)=O)[C@H]1C,Potency,[1],inactive
same,Potency,[2],inactive
same,Potency,[3],inactive
CC(C(=O)O)c1ccc(-c2ccccc2)c(F)c1 (stereo not drawn),Potency,[1],inactive
CCOC(=O)O[C@]1(C(=O)OCCl)CC[C@@H]2[C@H]3CCC4=CC(=O)C=C[C@]4(C)[C@@H]3[C@@H](O)C[C@@]21C,Potency,[1],inactive
O=C(O)C(O)Cc1ccc(O)c(O)c1 (stereo not drawn),Potency,[3],3.49 µM (active)
same,outcome,[4],inactive
same,outcome,[5],inactive
COc1cc(Nc2ncc(F)c(Nc3ccc4c(n3)NC(=O)C(C)(C)O4)n2)cc(OC)c1OC,Potency,[3],inactive
CN(C)c1cc(NC(=O)CNC(C)(C)C)c(O)c2c1C[C@@H]1C[C@H]3[C@H](N(C)C)C(=O)C(C(N)=O)=C(O)[C@@]3(O)C(=O)C1=C2O,Potency,[6],4.41 µM (active)
same,Potency,[7],inactive
same,outcome,[8],inactive
same,Potency,[9],inactive
CC1CCC(C(=O)N(c2cc(C#CC(C)(C)C)sc2C(=O)O)C2CCC(O)CC2)CC1 (stereo not drawn),Potency,[2],7.94 µM (active)
same,Potency,[6],5.53 µM (active)
same,outcome,[8],inactive
CC(C)C(=O)Oc1ccc(CO)cc1[C@H](CCN(C(C)C)C(C)C)c1ccccc1,Potency,[1],inactive
same,Potency,[2],inactive
same,Potency,[3],inactive
Cc1ccc(Nc2cc(-c3cccc(N4C(=O)c5ccccc5C4=O)c3)ncn2)cc1NS(C)(=O)=O,Potency,[2],50.1 µM (active)
same,Potency,[3],inactive
COc1cc(N2CCC(N3CCN(C)CC3)CC2)ccc1Nc1ncnc(Nc2ccccc2S(=O)(=O)C(C)C)n1,Potency,[1],inactive
same,Potency,[2],inactive
same,Potency,[3],inactive
O=C(O)c1c(Cl)c(Cl)c(Cl)c(Cl)c1-c1c2cc(I)c(=O)c(I)c-2oc2c(I)c(O)c(I)cc12,Potency,[10],inactive
same,Potency,[6],inactive
same,Potency,[9],inactive
CN(C[C@@H]1COCCO1)S(=O)(=O)Nc1ccc2ccc3ncc(-c4cnn(C)c4)cc3c(=O)c2c1,Potency,[1],inactive
same,Potency,[2],inactive
same,Potency,[3],inactive
CCn1c(C(=O)N(C2CC2)C2CC2)cc2c3c(ncn3C)c(Nc3cc(C)n(C)n3)nc21,Potency,[2],inactive
same,Potency,[3],inactive
CS(=O)(=O)N(Cc1ccco1)CC(O)Cn1c2ccccc2c2ccccc21 (stereo not drawn),Potency,[1],inactive
same,Potency,[2],inactive
same,Potency,[3],inactive
CC(C)[C@H](CO)Nc1nc(Nc2ccc(C(=O)O)c(Cl)c2)c2ncn(C(C)C)c2n1,Potency,[1],inactive
same,Potency,[2],inactive
same,Potency,[3],inactive
COc1ccc(C2CC(c3ccccc3)=NN2c2ccc(S(N)(=O)=O)cc2)cc1 (stereo not drawn),Potency,[2],inactive
same,Potency,[3],inactive
Cn1c(N2CCCCS2(=O)=O)nc(C(=O)NCc2ccc(F)cc2)c(O)c1=O,Potency,[1],inactive
same,Potency,[2],inactive
same,Potency,[3],inactive
O=C(NCc1ccccc1)c1csc(Nc2ccncn2)n1,Potency,[2],inactive
same,Potency,[3],inactive
O=C(Nc1ccccc1-c1cn2c(CN3CCNCC3)csc2n1)c1cnc2ccccc2n1,Potency,[1],inactive
same,Potency,[2],inactive
same,Potency,[3],inactive
COCCOC(=O)C1=C(C)NC2=C(C(=O)CC(c3ccccc3OC)C2)C1c1cccc(O)c1 (stereo not drawn),Potency,[2],inactive
same,Potency,[3],inactive
COCCOc1nc(-c2ccc(Cl)c(Cl)c2)n(-c2ccc(NC(=O)CCl)cc2)n1,Potency,[1],inactive
same,Potency,[2],inactive
same,Potency,[3],inactive
O=c1cc(CN2CCOCC2)occ1OCCCCCSc1ccnc2cc(C(F)(F)F)ccc12,Potency,[1],inactive
same,Potency,[2],inactive
same,Potency,[3],inactive
CC(C)C(=O)Nc1ncc(-c2cc(C(F)F)nn2-c2c(Cl)cccc2Cl)s1,Potency,[1],inactive
same,Potency,[2],inactive
same,Potency,[3],inactive
Cc1nc(N)sc1-c1ccnc(Nc2ccc(N3CCOCC3)cc2)n1,Potency,[1],inactive
same,Potency,[2],inactive
same,Potency,[3],inactive
CCOC(=O)C1=C(N)Oc2ccc(Br)cc2C1C(C#N)C(=O)OCC (stereo not drawn),Potency,[1],inactive
same,Potency,[3],inactive
COc1cc2c(cc1OC)CN(CCc1ccc(NC(=O)c3cc(OC)c(OC)cc3NC(=O)c3cnc4ccccc4c3)cc1)CC2,Potency,[1],inactive
same,Potency,[2],inactive
same,Potency,[3],inactive
CCCCCN(C)CCC(O)(P(=O)(O)O)P(=O)(O)O,outcome,[11],inactive
NC(=O)c1cnc(-c2ccc(C3(N)CCC3)cc2)c(-c2ccccc2)c1,Potency,[1],inactive
same,Potency,[2],inactive
same,Potency,[3],inactive
